Over roughly 2,900 compounds, “NF-kB SEAP reporter activity, fold change vs agonist alone” has its median near 0.99; the highest 2% begin near 2.6. The sample as a whole holds a higher share of the highest values than the screen did.
Columns and labels:
[1] = test system: RAW-Dual; assay: NF-kB SEAP reporter activity, fold change vs agonist alone; higher = enhanced NF-kB activity
Outline: (§1)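 Supernatant from RAW-Dual macrophages was read after 20 hours for IRF by QuantiLuc luminescence and for NF-κB by QuantiBlue absorbance at 620 nm. The cells (50,000 cells/well in DMEM, 384-well plates, 37 °C, 5% CO2) had received 50 nL of library stock by pin tool and, 1 h later, a PRR agonist. Reporter activity is expressed relative to agonist-alone wells as fold change, and wells were flagged cytotoxic if IncuCyte confluency was under 70% of agonist controls in both mask sets.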

[2] = test system: RAW-Dual; assay: NF-kB SEAP reporter activity, fold change vs agonist alone; cytotoxicity flag (confluency mask): not cytotoxic; higher = enhanced NF-kB activity
Outline: as §1

[3] = test system: RAW-Dual; assay: NF-kB SEAP reporter activity, fold change vs agonist alone; cytotoxicity flag (confluency mask): cytotoxic (confluency <70% of control); higher = enhanced NF-kB activity
Outline: as §1

[4] = library stock concentration (final ~1000-fold dilution): 10 mM, cytotoxicity flag (confluency mask): not cytotoxic, agonist: Imiquimod (TLR7) […]
[5] = library stock concentration (final ~1000-fold dilution): 10 mM, cytotoxicity flag (confluency mask): not cytotoxic, agonist: MPLA (TLR4) […]
[6] = agonist: ODN 1826 (TLR9) 0.5 ug/mL
[7] = agonist: Pam2CSK4 (TLR2/6) 0.1 ug/mL
[8] = agonist: Pam3CSK4 (TLR2/1) 0.1 ug/mL

C/C(=N\NC(=O)c1cccc(S(=O)(=O)N2CCOCC2)c1)c1cc(Cl)ccc1O
NF-kB SEAP reporter activity [1, 4]: 1.53
NF-kB SEAP reporter activity [1, 5]: 1.65

C/C(=N\NC(=O)c1cccc(S(=O)(=O)N2CCOCC2)c1)c1cc(Cl)ccc1O (library stock concentration (final ~1000-fold dilution): 10 mM)
NF-kB SEAP reporter activity ([2]; agonist: LPS (TLR4) 0.1 ug/mL): 2.6
NF-kB SEAP reporter activity [2, 6]: 1.9
NF-kB SEAP reporter activity [2, 7]: 1.52
NF-kB SEAP reporter activity [2, 8]: 2.48

O=C(O)CCn1c2c(c3ccccc31)CC(NS(=O)(=O)c1ccc(F)cc1)CC2 (stereo not drawn) (library stock concentration (final ~1000-fold dilution): 10 mM)
NF-kB SEAP reporter activity ([2]; agonist: LPS (TLR4) 0.1 ug/mL): 1.07
NF-kB SEAP reporter activity [2, 6]: 0.99
NF-kB SEAP reporter activity [2, 7]: 1.13
NF-kB SEAP reporter activity [2, 8]: 1.07

O=C(O)CCn1c2c(c3ccccc31)CC(NS(=O)(=O)c1ccc(F)cc1)CC2 (stereo not drawn)
NF-kB SEAP reporter activity [1, 5]: 1.07

COc1ccc(C=Cc2cc(OC)c(OC)c(OC)c2)cc1OP(=O)(O)O (library stock concentration (final ~1000-fold dilution): 10 mM water)
NF-kB SEAP reporter activity ([3]; agonist: LPS (TLR4) 0.1 ug/mL): 5.99
NF-kB SEAP reporter activity [3, 6]: 2.48
NF-kB SEAP reporter activity [3, 7]: 2.34
NF-kB SEAP reporter activity [3, 8]: 2.65

COc1ccc(/C=C/C(=O)O)cc1OC (library stock concentration (final ~1000-fold dilution): 10 mM)
NF-kB SEAP reporter activity ([2]; agonist: LPS (TLR4) 0.1 ug/mL): 1.43
NF-kB SEAP reporter activity [2, 6]: 1.15
NF-kB SEAP reporter activity [2, 7]: 1.15
NF-kB SEAP reporter activity [2, 8]: 1.14

COc1ccc(C(=O)C=Cc2cc(OC)c(OC)c(OC)c2)cc1OC (library stock concentration (final ~1000-fold dilution): 20 mM)
NF-kB SEAP reporter activity ([3]; agonist: LPS (TLR4) 0.1 ug/mL): 0.326
NF-kB SEAP reporter activity [3, 6]: 0.215
NF-kB SEAP reporter activity [3, 7]: 0.0975
NF-kB SEAP reporter activity [3, 8]: 0.176

COc1cc(/C=C/C(=O)O)ccc1O
NF-kB SEAP reporter activity [1, 4]: 0.903
NF-kB SEAP reporter activity [1, 5]: 1.09

COc1ccc(/C=C\c2cc(OC)c(OC)c(OC)c2)cc1O
NF-kB SEAP reporter activity [1, 4]: 1.63
NF-kB SEAP reporter activity [1, 5]: 2.07

COc1ccc(C(=O)C=Cc2cc(OC)c(OC)c(OC)c2)cc1OC
NF-kB SEAP reporter activity ([1]; library stock concentration (final ~1000-fold dilution): 20 mM, cytotoxicity flag (confluency mask): cytotoxic (confluency <70% of control), agonist: Imiquimod (TLR7) […]): 0.192
NF-kB SEAP reporter activity ([1]; library stock concentration (final ~1000-fold dilution): 20 mM, cytotoxicity flag (confluency mask): cytotoxic (confluency <70% of control), agonist: MPLA (TLR4) […]): 0.302

COc1ccc(/C=C/C(=O)O)cc1OC
NF-kB SEAP reporter activity [1, 4]: 0.805
NF-kB SEAP reporter activity [1, 5]: 1.05

COc1cc(C=CC(=O)CC(=O)C=Cc2ccc(O)c(OC)c2)ccc1O (library stock concentration (final ~1000-fold dilution): 100 mM)
NF-kB SEAP reporter activity ([2]; agonist: LPS (TLR4) 0.1 ug/mL): 0.303
NF-kB SEAP reporter activity [2, 6]: 0.197
NF-kB SEAP reporter activity [2, 7]: 0.13
NF-kB SEAP reporter activity [2, 8]: 0.242

COc1cc(/C=C/C(=O)O)ccc1O (library stock concentration (final ~1000-fold dilution): 10 mM)
NF-kB SEAP reporter activity ([2]; agonist: LPS (TLR4) 0.1 ug/mL): 1.16
NF-kB SEAP reporter activity [2, 6]: 1.12
NF-kB SEAP reporter activity [2, 7]: 1.17
NF-kB SEAP reporter activity [2, 8]: 1.04

COc1ccc(/C=C\c2cc(OC)c(OC)c(OC)c2)cc1O (library stock concentration (final ~1000-fold dilution): 10 mM)
NF-kB SEAP reporter activity ([2]; agonist: LPS (TLR4) 0.1 ug/mL): 4.68
NF-kB SEAP reporter activity [2, 6]: 2.84
NF-kB SEAP reporter activity [2, 7]: 1.69
NF-kB SEAP reporter activity [2, 8]: 2.62

COc1ccc(C=Cc2cc(OC)c(OC)c(OC)c2)cc1OP(=O)(O)O
NF-kB SEAP reporter activity ([1]; library stock concentration (final ~1000-fold dilution): 10 mM water, cytotoxicity flag (confluency mask): cytotoxic (confluency <70% of control), agonist: Imiquimod (TLR7) […]): 1.67
NF-kB SEAP reporter activity ([1]; library stock concentration (final ~1000-fold dilution): 10 mM water, cytotoxicity flag (confluency mask): cytotoxic (confluency <70% of control), agonist: MPLA (TLR4) […]): 2.09

COc1cc(C=CC(=O)CC(=O)C=Cc2ccc(O)c(OC)c2)ccc1O
NF-kB SEAP reporter activity ([1]; library stock concentration (final ~1000-fold dilution): 100 mM, cytotoxicity flag (confluency mask): not cytotoxic, agonist: Imiquimod (TLR7) […]): 0.155
NF-kB SEAP reporter activity ([1]; library stock concentration (final ~1000-fold dilution): 100 mM, cytotoxicity flag (confluency mask): not cytotoxic, agonist: MPLA (TLR4) […]): 0.257

CCC(C)C(NC(=O)C(CCCCN)NC(=O)C(CCC(=O)O)NN)C(=O)NC(CCC(N)=O)C(=O)NC(C)C(=O)NC(CCCCN)C(=O)N1CCCC1C(=O)NC(C)C(=O)C(=O)C(CC(C)C)NC(=O)C(CCC(N)=O)NC(=O)C(NC(=O)C(NC(=O)C(CCCNC(=N)N)NC(=O)C(Cc1ccccc1)NC(=O)C(CCCCNNC(Cc1ccccc1)C(=O)NC(CO)C(=O)NC(CCC(=O)O)C(=O)NC(CO)C(=O)NC(C(=O)NC(CC(N)=O)C(=O)NC(C=O)CO)C(C)O)NC(=O)C(Cc1ccccc1)NC(=O)C(CO)NC(=O)C(CCC(=O)O)NC(=O)C(CO)NC(=O)C(NC(=O)C(CC(N)=O)NC(=O)C(N)CO)C(C)O)C(C)C)C(C)O (stereo not drawn)
NF-kB SEAP reporter activity ([1]; library stock concentration (final ~1000-fold dilution): 10 mM water, cytotoxicity flag (confluency mask): not cytotoxic, agonist: Imiquimod (TLR7) […]): 0.927
NF-kB SEAP reporter activity ([1]; library stock concentration (final ~1000-fold dilution): 10 mM water, cytotoxicity flag (confluency mask): not cytotoxic, agonist: MPLA (TLR4) […]): 1.03

CCC(C)C(NC(=O)C(CCCCN)NC(=O)C(CCC(=O)O)NN)C(=O)NC(CCC(N)=O)C(=O)NC(C)C(=O)NC(CCCCN)C(=O)N1CCCC1C(=O)NC(C)C(=O)C(=O)C(CC(C)C)NC(=O)C(CCC(N)=O)NC(=O)C(NC(=O)C(NC(=O)C(CCCNC(=N)N)NC(=O)C(Cc1ccccc1)NC(=O)C(CCCCNNC(Cc1ccccc1)C(=O)NC(CO)C(=O)NC(CCC(=O)O)C(=O)NC(CO)C(=O)NC(C(=O)NC(CC(N)=O)C(=O)NC(C=O)CO)C(C)O)NC(=O)C(Cc1ccccc1)NC(=O)C(CO)NC(=O)C(CCC(=O)O)NC(=O)C(CO)NC(=O)C(NC(=O)C(CC(N)=O)NC(=O)C(N)CO)C(C)O)C(C)C)C(C)O (stereo not drawn) (library stock concentration (final ~1000-fold dilution): 10 mM water)
NF-kB SEAP reporter activity ([2]; agonist: LPS (TLR4) 0.1 ug/mL): 1.1
NF-kB SEAP reporter activity [2, 6]: 1.16
NF-kB SEAP reporter activity [2, 7]: 1.13
NF-kB SEAP reporter activity [2, 8]: 1.74
